The values below come from article PMC4336329 (PLoS ONE, 2015).

Out of some 310,000 compounds screened, about 14,000 (4.5%) showed an effect of 50% or more. Effects have a minus sign here. Many of the other results were omitted from the sample, so strong results are more common in it than they were.
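Also: peak tail current of the secondary pulse compared with the same well before compound.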

The target in this test is human ether-à-go-go-related gene (hERG) potassium channel (human, UniProt Q12809). The experiment in a line: primary screen, population patch clamp on CHO cells stably expressing hERG; higher = less effect of the substance.
Sequence of human ether-à-go-go-related gene (hERG) potassium channel (Q12809 whole entry, looked up): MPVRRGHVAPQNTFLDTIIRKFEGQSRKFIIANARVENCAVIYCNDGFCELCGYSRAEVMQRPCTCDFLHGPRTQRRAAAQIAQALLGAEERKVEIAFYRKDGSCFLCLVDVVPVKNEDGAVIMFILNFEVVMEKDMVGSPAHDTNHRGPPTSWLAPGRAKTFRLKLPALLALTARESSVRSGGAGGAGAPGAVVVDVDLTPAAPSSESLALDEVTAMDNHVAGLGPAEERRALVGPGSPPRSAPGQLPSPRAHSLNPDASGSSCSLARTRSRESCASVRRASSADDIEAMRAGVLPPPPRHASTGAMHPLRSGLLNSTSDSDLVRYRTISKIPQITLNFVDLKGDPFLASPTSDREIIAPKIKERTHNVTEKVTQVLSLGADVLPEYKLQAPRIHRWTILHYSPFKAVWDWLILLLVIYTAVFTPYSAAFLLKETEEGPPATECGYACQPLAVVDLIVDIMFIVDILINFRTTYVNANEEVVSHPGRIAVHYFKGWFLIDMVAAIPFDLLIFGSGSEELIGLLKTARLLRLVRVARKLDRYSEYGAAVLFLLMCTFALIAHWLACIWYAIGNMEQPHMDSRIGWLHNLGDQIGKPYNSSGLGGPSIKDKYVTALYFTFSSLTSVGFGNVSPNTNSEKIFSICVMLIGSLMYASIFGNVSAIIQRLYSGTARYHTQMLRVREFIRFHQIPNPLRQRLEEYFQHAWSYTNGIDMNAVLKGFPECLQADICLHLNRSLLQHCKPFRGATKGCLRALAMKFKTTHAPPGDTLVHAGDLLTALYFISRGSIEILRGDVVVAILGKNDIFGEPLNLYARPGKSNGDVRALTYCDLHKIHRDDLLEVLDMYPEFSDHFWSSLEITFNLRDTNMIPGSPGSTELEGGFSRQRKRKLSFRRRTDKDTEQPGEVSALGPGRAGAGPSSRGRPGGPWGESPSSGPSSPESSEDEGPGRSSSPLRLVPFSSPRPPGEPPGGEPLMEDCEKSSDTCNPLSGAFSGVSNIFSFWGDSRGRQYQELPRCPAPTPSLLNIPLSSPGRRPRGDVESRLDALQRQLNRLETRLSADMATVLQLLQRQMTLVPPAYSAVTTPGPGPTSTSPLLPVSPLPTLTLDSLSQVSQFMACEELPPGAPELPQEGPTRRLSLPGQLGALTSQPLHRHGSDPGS
Turning to `Cc1cc(OC(C)C(=O)NC2CCN(Cc3ccccc3)CC2)c2c(C)cc(=O)oc2c1` (centres unmarked), the “hERG current change (%, negative = inhibition) at 10uM” value came to -15.2%. The result for `Cc1ccc(NC(=O)CCN2CCN(C)CC2)cc1.Cl` reads 10.6%; that for `COc1ccc(N2CCN(C(=O)C3(C)CC3(Cl)Cl)CC2)cc1` (centres unmarked), 2.66%. As for `CCCc1[nH]n(-c2nc3ccccc3s2)c(=O)c1C=NCC1CCCO1` (centres unmarked), the “hERG current change (%, negative = inhibition) at 10uM” value was -65.5%. As to `CCOC(=O)C1(CCCc2ccccc2)CCN(C(=O)c2cc(C)nc(C)n2)CC1`, the “hERG current change (%, negative = inhibition) at 10uM” value was -16.4%. For `Br.Cn1c(=N)n(CC(=O)c2cccs2)c2ccccc21` the value was -0.146%; for `CCN(CC)S(=O)(=O)c1ccc(C(=O)NCC2(N3CCOCC3)CCCCC2)cc1`, -67.3%.

On to `CNc1nc(NN)nc(Nc2ccccc2)n1`, for which the “hERG current change (%, negative = inhibition) at 10uM” value is 9.76%.

Turning to `COc1cc(COCC(O)CN2CCN(Cc3ccccc3)CC2)cc(OC)c1OC.Cl` (centres unmarked), the “hERG current change (%, negative = inhibition) at 10uM” value is -39.1%. The result for `O=C1CCN(CCc2ccccc2)CCN1CCSc1ccccc1` reads -76.4%; that for `COc1ccc(NC(=O)c2nc(C)n(-c3ccc([N+](=O)[O-])cc3)n2)cc1`, -44.9%; that for `CC(C)CCn1c(CN2CCN(C(=O)c3ccco3)CC2)nc2c1c(=O)n(C)c(=O)n2C`, -39.9%. For `CSc1ncc(CN2CCc3c([nH]c4ccccc34)C2c2cccc(C)n2)cn1` (centres unmarked) the value was -13.8%; for `CCc1ccc(S(=O)(=O)NCc2cn3ccccc3n2)s1`, -11%. Turning to `CCN(CC)S(=O)(=O)c1cc(NC(=O)c2cc([N+](=O)[O-])ccc2N2CCOCC2)ccc1C`, the “hERG current change (%, negative = inhibition) at 10uM” value was -20.5%. The result for `Cc1ccccc1NC(=O)Cn1c(C)nc2ccc(N)cc2c1=O` reads 7.11%; that for `CCOC(=O)c1cnc2c(OC)cccc2c1N1CCN(c2ccc(OC)cc2)CC1`, -47.1%; that for `CCCCN1CCNC[C@@H]1Cc1ccc(O)cc1`, 16%. The result for `COc1ccc(CCN=Cc2c(C)[nH]n(-c3ccc([N+](=O)[O-])cc3)c2=O)cc1OC` reads 16.4%. Take `CN(C)S(=O)(=O)c1ccc(NC(=O)c2ccc(Br)o2)cc1`: the “hERG current change (%, negative = inhibition) at 10uM” value is -9.84%.

In the case of `O=C(c1cccc(F)c1)N1CCN(c2ccc([N+](=O)[O-])c3cccnc23)CC1`, the “hERG current change (%, negative = inhibition) at 10uM” value is reported as -66.1%.

For the compound `Cn1c(CCN2CCCCC2)nc2cc([N+](=O)[O-])ccc21`, the “hERG current change (%, negative = inhibition) at 10uM” value is on record as -70.2%. For `CCOC(=O)c1cnc2ccccc2c1Nc1ccc(C(=O)O)cc1.Cl` the value was 17.9%; for `COc1ccc(NC(=O)CN(C)C(=O)c2cc(S(=O)(=O)N3CCCCCC3)ccc2OC)cc1`, -24%. For `CCn1c(N2CCN(S(=O)(=O)c3ccc(Cl)cc3)CC2)nc2ccccc21` the value was -48.4%; for `CCc1nc(N2CCN(C(=O)c3ccccc3)CC2)c(C#N)c2c1COC(C)(C)C2`, -46.5%; for `COc1ccc(NC(=O)N2CCC(C(=O)c3ccc(F)cc3)CC2)cc1`, -18.6%. For `CC1CC(C)CN(C(=O)Cn2c(=O)oc3cc(S(=O)(=O)N4CCCC4)ccc32)C1` (centres unmarked) the value was -3.39%.

Turning to `COCCNC(=S)N(CCCN(C)C)Cc1cc2cc3c(cc2[nH]c1=O)OCCO3`, the “hERG current change (%, negative = inhibition) at 10uM” value is reported as 24.9%. For `CS(=O)(=O)Nc1ccc(S(=O)(=O)N2CCCC2)cc1` the value was 8.49%. The result for `CC[C@H](C)[C@H](NC(N)=O)C(=O)NCCc1ccc(OC)c(OC)c1` reads 20.1%. As for `CCOC(=O)C1=C(COC(=O)CCOc2ccccc2C)NC(=O)NC1C` (centres unmarked), the “hERG current change (%, negative = inhibition) at 10uM” value is on record as -28.4%. The result for `CCOC(=O)C1(CCOc2ccccc2)CCN(Cc2ccc(OCCO)cc2)CC1` reads -77.9%; that for `Cc1ccc(NC(=S)NC2CC3CCCC(C2)N3Cc2ccco2)cc1` (centres unmarked), -52.8%. Regarding `COc1ccc(CCNC(=O)C2CCN(S(=O)(=O)c3cnc[nH]3)CC2)cc1OC`, the “hERG current change (%, negative = inhibition) at 10uM” value was determined as 13.7%. As for `CCn1c(SCC(=O)N/N=C/C=C/c2ccccc2[N+](=O)[O-])nnc1-c1ccc(Cl)cc1`, the “hERG current change (%, negative = inhibition) at 10uM” value was -15.6%. Consider `O=C(Nc1ccc(Cl)cc1)C(c1ccccc1)N1CCOCC1` (centres unmarked), for which the “hERG current change (%, negative = inhibition) at 10uM” value came out at -27.6%. For `Cc1ccc(S(=O)(=O)N(C)c2ccc(OCC(=O)N3CCCCC3)cc2)cc1` the value was -10.5%. Turning to `CCN(CC(=O)NCc1ccc(Cl)cc1)C(=O)CCc1ccccc1`, the “hERG current change (%, negative = inhibition) at 10uM” value was -58.7%.

Regarding `CCCc1c(O)nc(SCC(=O)NCc2ccco2)[nH]c1=O`, the “hERG current change (%, negative = inhibition) at 10uM” value was determined as 27%.

As for `CN(CC(=O)Nc1ccccc1Cl)C(=O)COC(=O)CN1C(=O)NC2(CCCC2)C1=O`, the “hERG current change (%, negative = inhibition) at 10uM” value was determined as 9.31%.

Take `O=C(NC1CC1)C1CCN(c2nc3ccccc3s2)CC1`: the “hERG current change (%, negative = inhibition) at 10uM” value amounted to -5.63%.

As to `Cc1ccc(N2CC(C(=O)N3CCCCCC3)CC2=O)cc1` (centres unmarked), the “hERG current change (%, negative = inhibition) at 10uM” value came out at 11.5%.

Regarding `CCNc1nc(NC(C)C)nc(Nn2cnnc2)n1`, the “hERG current change (%, negative = inhibition) at 10uM” value is reported as 9.05%.
